About 83,000 compounds went through this panel and 20% of them were active in at least one assay; those are over-represented in the sample as a whole.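 48-hour exposure, single concentration, 96-well plates; percent growth endpoint where 0 means no net growth. Active: below 10.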 Active and inactive are the calls of the source.
Columns and labels:
Test in all cases: NCI-60 one-dose screen, 48 h (100 = growth as untreated, 0 = no growth, -100 = all killed)
Details in all cases: 10 µM unless noted
[1] = tested on: HCT-15 colon
[2] = tested on: HT29 colon
[3] = tested on: SNB-75 CNS
[4] = tested on: SNB-19 CNS
[5] = tested on: PC-3 prostate
[6] = tested on: SK-MEL-5 melanoma
[7] = tested on: UACC-62 melanoma
[8] = tested on: LOX IMVI melanoma
[9] = tested on: SK-MEL-28 melanoma
[10] = tested on: SN12C renal
[11] = tested on: UO-31 renal
[12] = tested on: TK-10 renal
[13] = tested on: ACHN renal
[14] = tested on: CAKI-1 renal
[15] = tested on: A498 renal
[16] = tested on: CCRF-CEM leukemia
[17] = tested on: MOLT-4 leukemia
[18] = tested on: SK-MEL-2 melanoma
[19] = tested on: EKVX NSCLC

Measured: growth

CC(C)(C)c1ccc(OP(=S)(N/N=C/c2ccccc2O)Oc2ccc(C(C)(C)C)cc2)cc1
inactive: [1] 69.9% | [2] 69.2% | [3] 66.1% | [4] 81% | [5] 30.1% | [6] 73.5% | [7] 76.5% | [8] 67.6% | [9] 83.3% | [10] 72.6% | [11] 61% | [12] 74.4% | [13] 87.7% | [14] 62.7% | [15] 89.9% | [16] 68.6% | [17] 43.7%

CC1(C)CC[C@]2(CO)CC[C@]3(C)C(=CC[C@@H]4[C@@]5(C)CC[C@H](NCO)C(C)(C)[C@@H]5CC[C@]43C)[C@@H]2C1
inactive: [4] 17.8% | [9] 60.8% | [19] 41% | [12] 100%
active: [1] -76.1% | [2] -43.2% | [3] -2.38% | [6] -2.6% | [7] -73% | [18] -38% | [10] -75.2% | [11] -58.9% | [13] -69.2% | [14] -71.9% | [16] 0.708% | [17] -19.7%

Fc1ccc2c(c1)c(-c1nc(-c3c[nH]c4ncccc34)cs1)cn2CCCN1CCCCC1
active: [1] -8.44% | [2] -38.4% | [6] -52% | [9] -68.3% | [16] 8.52%
inactive: [3] 64% | [4] 60.1% | [5] 47.9% | [8] 44% | [18] 106% | [19] 66% | [10] 63.1% | [11] 44.4% | [12] 107% | [13] 71.7% | [15] 77.8% | [17] 12.9%

COC(=O)[C@]12CC[C@@H](C)[C@H](C)[C@@H]1C1=CC[C@@H]3[C@@]4(C)C[C@@H](O)[C@H](O)[C@@](C)(CO)C4=CC[C@@]3(C)[C@]1(C)CC2
active: [1] -60.8% | [2] -36.6% | [3] -58.7% | [4] -80.4% | [5] -85.1% | [6] -98.6% | [8] -100% | [9] -81% | [18] -36.9% | [19] -71.8% | [10] -71.5% | [11] -48.9% | [12] -17.7% | [13] -83.7% | [14] -10.2% | [15] -94.7% | [16] -33.6% | [17] -47.4%

COc1cccc(-c2nn(-c3ccccc3)cc2-c2ccnc(NCCCNS(=O)(=O)c3ccc(Br)cc3)c2)c1
inactive: [1] 42.5% | [3] 75.2% | [4] 60.2% | [5] 26.4% | [6] 39.9% | [8] 56.6% | [18] 50.9% | [19] 66% | [10] 57.1% | [11] 21.6% | [12] 55.7% | [13] 48.3% | [14] 51.1% | [15] 41.4% | [16] 32.1% | [17] 23.5%
active: [2] 9.65%

Cc1cc2nc3c4cc(O)ccc4n(CCN(C)C)c3nc2cc1C
active: [1] -29.3% | [2] 1.97% | [3] -5.77% | [4] 2.18% | [5] 6.53% | [6] -27.4% | [7] -49.5% | [9] -8.23% | [18] -42.9% | [19] 2.33% | [10] 3.51% | [11] -37.5% | [12] 5.14% | [13] -33.7% | [14] -39% | [15] 9.28% | [16] 9.31% | [17] 1.9%

CCCCCC1CCCCN1C(=O)OCC (stereo unspecified)
inactive: [1] 96% | [2] 101% | [3] 88.4% | [4] 105% | [5] 91.9% | [6] 116% | [7] 105% | [9] 106% | [18] 94.9% | [19] 124% | [10] 102% | [12] 100% | [13] 98.8% | [14] 99.4% | [15] 91.4% | [16] 96.6% | [17] 79.9%

C[C@]12CC[C@@H]3c4ccc(O)cc4CC[C@H]3[C@@H]1C[C@H](O)[C@@H]2O
inactive: [1] 97.3% | [2] 109% | [3] 82% | [4] 102% | [5] 92.4% | [6] 94.1% | [8] 92.4% | [9] 96.5% | [18] 104% | [19] 67.4% | [10] 94.9% | [11] 78.2% | [12] 100% | [13] 93.7% | [14] 90.5% | [15] 92.6% | [16] 103% | [17] 109%

Cc1ccc(N(CC(=O)Nc2ccc(S(=O)(=O)N3CCC(N4CCCC4)CC3)cc2)S(=O)(=O)c2ccc(Cl)cc2)cc1
inactive: [3] 62.7% | [4] 40.6% | [18] 91.9% | [19] 70.1% | [11] 38.1% | [12] 112% | [14] 18.2% | [15] 65.6%
active: [1] -47.8% | [2] -16.9% | [6] -97.6% | [8] -88.5% | [9] -68.3% | [10] -35.7% | [13] -38.4% | [16] 3.02% | [17] 2.28%

CCN1CCN(C(=O)[C@@]2(C)CC[C@]3(C)CC[C@]4(C)C(=CC(=O)[C@@H]5[C@@]6(C)CC[C@H](OC7C[C@@H](O)[C@@H](O)C(C)O7)C(C)(C)[C@@H]6CC[C@]54C)[C@@H]3C2)CC1 (stereo partly specified)
inactive: [1] 34.2% | [3] 86.7% | [4] 39% | [5] 42.1% | [18] 105% | [19] 80.4% | [12] 136% | [13] 79.5% | [14] 89.4% | [15] 95.5%
active: [2] 1.72% | [6] -5.54% | [7] -69.3% | [9] -7.89% | [10] -64.7% | [11] -80.8% | [16] 0.503% | [17] 0.754%

Cc1nnc2nc(N)[nH]n2c1=O
inactive: [1] 99.4% | [2] 104% | [3] 93.7% | [4] 117% | [5] 98% | [6] 106% | [7] 115% | [8] 94.7% | [9] 109% | [10] 118% | [11] 84.7% | [12] 89.8% | [13] 109% | [14] 111% | [15] 118% | [16] 109% | [17] 74.7%

COc1cc(-c2cc(-c3nc4cc(Cl)c(Cl)cc4[nH]3)[nH]n2)cc(OC)c1OC
active: [5] 5.57%
inactive: [1] 52% | [2] 72.6% | [3] 70.4% | [4] 78.1% | [6] 19.6% | [7] 24.1% | [9] 47.6% | [18] 86.5% | [10] 69.7% | [11] 43.2% | [12] 107% | [13] 46.8% | [14] 84.6% | [15] 67.4%

CCC(c1ccc(OC)cc1)C(CC)c1ccc(O)c(CN2CCCCC2)c1 (stereo unspecified)
inactive: [1] 33.6% | [2] 24.7% | [3] 94.5% | [4] 90.6% | [5] 54.3% | [6] 30.6% | [8] 75.9% | [9] 41.6% | [18] 79.7% | [19] 64.6% | [10] 66% | [11] 39.6% | [12] 84.6% | [13] 82.3% | [14] 61.6% | [15] 72.8% | [16] 68.7% | [17] 62.7%

CCc1nnc(NC(=O)c2ccoc2COc2ccccc2)s1
active: [3] 8.1%
inactive: [1] 24.3% | [2] 28.6% | [4] 42.4% | [5] 67% | [6] 44.5% | [7] 34.8% | [9] 51.2% | [18] 54.3% | [19] 58.2% | [10] 55.7% | [12] 108% | [13] 64.8% | [14] 41.9% | [15] 59.2% | [16] 39.3% | [17] 25.3%

Cn1cc(-c2nc(-c3cn(C)c4ncccc34)cs2)c2cc(F)ccc21
active: [2] 8.87%
inactive: [1] 21.3% | [3] 29.1% | [4] 46.4% | [5] 47.1% | [6] 24.7% | [7] 41.7% | [9] 50.9% | [18] 31.1% | [19] 55.3% | [10] 46% | [11] 51.1% | [12] 46.3% | [13] 47.4% | [14] 20.8% | [15] 44.8% | [16] 40% | [17] 35.6%

C=C(C)[C@@H]1CC[C@]2(C)[C@H](CC[C@@H]3[C@H]4[C@H]5OC[C@@]4(CCC5(C)C)CC[C@]32C)[C@@]1(C)CCCN
inactive: [3] 95.2% | [4] 94.2% | [5] 64% | [6] 97.4% | [7] 98.5% | [9] 34.7% | [18] 101% | [19] 71.2% | [10] 75.6% | [11] 63.8% | [12] 130% | [13] 59% | [15] 118% | [16] 51.8% | [17] 10.5%
active: [1] -79.6% | [2] 6.05% | [14] 3.89%
